# Assay results reported in PubChem BioAssay (NCI).
# About 79,000 compounds went through this panel and 15% of them were active in at least one assay; those are over-represented in the sample as a whole. A number with no mark means an inactive call. Active and inactive are the calls of the source. Rule as the data show it: active = growth inhibition above about 70%; inactive = the rest.
# Test: NCI Yeast Anticancer Drug Screen. Data for the mec2-1 strain (AID 157)
# Details: S. cerevisiae mec2-1 strain, at 5.0 µM (retest, dose inferred, filed as 0.5), stronger effect = higher value
# Procedure, shortened: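 Using mec2-1 yeast: add compound, measure growth, express inhibition versus vehicle-treated cultures.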
row,Compound,growth inhibition
1,CC1=CC2OC3CC4OC(=O)/C=C/C=C/C(C(C)O)OCC(=O)C(C)CC(=O)OCC2(CC1)C4(C)C31CO1 (centres undefined),26%
2,Cc1cc(=O)oc2c3c(ccc12)OC(c1ccc(Br)cc1)CC3=O (centres undefined),15%
3,OCC(O)C(O)C(O)/C=N\Nc1ccccc1 (centres undefined),-3%
4,CN(C)Cc1ccc2[nH]c3c(c2c1)CCCC3,11%
5,CC(C)CCCC(C)C1CCC2C3CC=C4OC(=O)CCC4(C)C3CCC12C (centres undefined),-2%
6,CC(C(=O)c1ccc2cc(Br)c3ccccc3c2c1)N(C)C (centres undefined),1%
7,O=[N+]([O-])c1ccccc1SCc1ccccc1,-18%
8,C(=P(c1ccccc1)(c1ccccc1)c1ccccc1)[P+](c1ccccc1)(c1ccccc1)c1ccccc1,99% (active)
9,CCOC(=O)N1CCN(C(=S)N/N=C(\C)c2ncccn2)CC1,9%
10,CCC1(C)C(C#N)(C#N)C1(C#N)C#N,-36%
11,Cc1ccccc1C(O)(c1ccccc1C)C1(O)CCN(C)CC1,-4%
12,Oc1c(C(Nc2ccccn2)c2ccccc2)ccc2cccnc12 (centres undefined),19%
13,Cc1ccc(C(CN(C)C)C(=O)c2ccccc2)cc1C (centres undefined),-2%
14,COC(=O)/C=C(\NC1CC(OC2C[C@](O)(C(C)=O)Cc3c(O)c4c(c(O)c32)C(=O)c2c(OC)cccc2C4=O)OC(C)C1O)C(=O)OC (some centres undefined),15%
15,CC1(C)C/C(=N/NC(N)=S)C(=NO)/C(=N\NC(N)=S)C1,2%
16,Cc1cc2c(c(C(N)=O)c1C)-c1cccc(F)c1C2=O,4%
17,CN(C)c1ccc(/C=C(\C#N)c2cccc(Cl)c2)cc1,-1%
18,Cc1ccc(S(=O)(=O)NNc2nc(N(C)C)nc(N(C)C)n2)cc1,7%
19,CC(NNC(=S)NCc1ccccc1)c1cc2ccccc2cn1 (centres undefined),9%
20,COc1ccc(Cc2c(-c3ccc(C)cc3)n[nH]c(=O)c2C2C(=O)N(c3ccccc3)N=C2c2ccccc2)cc1 (centres undefined),99% (active)

row,Compound,growth inhibition
1,CC1(c2ccccc2)OC(=O)C=CC1=O (centres undefined),28%
2,CC1CCC(C)(C)c2cc([N+](=O)[O-])cc([N+](=O)[O-])c21 (centres undefined),0%
3,CC1(C)CC(=O)C(/C=N/c2nc(-c3cccc([N+](=O)[O-])c3)cs2)=C(O)C1,15%
4,O=[N+]([O-])C(=C1Nc2ccccc2N1)C(Cl)=C(Cl)Cl,10%
5,COc1ccc2c(c1)C1(C)CCCC(C)(C(=O)O)C1C(Br)C2=O (centres undefined),20%
6,COc1cc(NCC(C)(O)CN2CCC(C)CC2C)c2ncccc2c1 (centres undefined),14%
7,ClC/C=C/c1ccccc1,-1%
8,O=C(c1ccc(O)c(Br)c1)c1cc(Br)ccc1O,77% (active)
9,COc1ccc(OP2(Oc3ccc(OC)cc3)=NP(Oc3ccc(OC)cc3)(Oc3ccc(OC)cc3)=NP(Oc3ccc(OC)cc3)(Oc3ccc(OC)cc3)=NP(Oc3ccc(OC)cc3)(Oc3ccc(OC)cc3)=N2)cc1,7%
10,COc1ccccc1NC(=O)CSC(N)=O,4%
11,Cc1ccc(N=C(N)Nc2ccc(C)cn2)nc1,2%
12,FC(F)(F)c1nc(Cl)nc2nc[nH]c12,-7%
13,O=[N+]([O-])c1ccccc1CC(c1c[nH]c2ccccc12)c1c[nH]c2ccccc12,-1%
14,O=C(O)C1CCCCC1.[Ag],42%
15,CC(C)c1ccc(O)c(O)c(=O)c1,9%
16,CC(C)(C)c1ccc(Sc2ncnc3ccccc23)cc1,21%
17,CC(C)NC(=O)CN1C(=O)NC(C)(c2ccccc2)C1=O (centres undefined),6%
18,COc1cccc(N2CCN(CC(O)COc3cc4c(c5c3CCCC5)CCCC4)CC2)c1 (centres undefined),20%
19,CC(CCN)(CCN)[N+](=O)[O-],-1%
